The source of these data is PubChem BioAssay (EPA / NIEHS).

Structures are written as SMILES. Calls of active or inactive are those of the source. The calls were made as follows: active = hit-call score of the fitted dose curve at least 0.9, where 1 is the maximum; inactive = score below 0.9.

Read-out in the assay: matrix metalloproteinase-3 (MMP3), MMP3 (gene 4314)
In words: LTEA_HepaRG_MMP3: Life Technologies and Expression Analysis (LTEA) Assay for matrix metalloproteinase-3 (MMP3) using HepaRG (AID 2283519). The following applies: mRNA level, 48 h; actives raise or lower the signal. On the procedure:
LTEA_HepaRG is a cell based, multiplexed-readout assay that uses HepaRG, a human liver cell line, with measurements taken at 48 hours after chemical dosing on a 96-well plate.LTEA_HepaRG_MMP3 is one of 102 assay component(s) measured in the LTEA HepaRG cell culture assay. It is a marker of Fibrosis.Data from the assay component LTEA_HepaRG_MMP3 was analyzed into 1 endpoint. This assay endpoint, LTEA_HepaRG_MMP3, was analyzed with bidirectional fitting relative to DMSO as the negative control and baseline of activity. Using a type of inducible reporter, measures of mRNA induction for gain or loss-of-signal activity can be used to understand regulation of transcription factor activity. To generalize the intended target to other relatable targets, this assay endpoint is annotated to the protease intended target family, where the subfamily is matrix metalloproteinase.
A total of 1060 chemcials from the ToxCast library were tested in eight-point concentration-response experiments. Cell culture and cytotoxicity assays were conducted at Thermo Fisher Scientific's Custom Services facility (Madison, WI). A single lot of human HepaRG cells (Thermo Fisher Scientific, Frederick, MD) was used for the cell culture experiments. 96-well format collagen type I coated plates of human HepaRG cells were prepared using established methods. Briefly, cryopreserved HepaRG cells were thawed, plated at a density of approximately 100,000 cells/well in HepaRG Thaw, Plate, and General Purpose media (HPRG770, Thermo Fisher Scientific), and incubated for 48 hours. 0.5% DMSO was selected as vehicle control to balance the requisite need of DMSO in HepaRG cultures to maintain differentiation (for example, baseline metabolism, proportions of hepatocytes vs. cholangiocytes), while enabling further hepatic receptor pathway activation (for example, PXR and CAR) in response to chemical exposure. 48 hours after plating, the culture medium was replaced with HepaRG Serum-Free Incudtion Media. Cells were exposed to each test chemical in duplicate and maintained in CO2 incubators for another 48 hours. Chemical plates were thawed to room temperature and 200x concentrations of treatment groups were prepared. 8-point conentration-reponse curves were made with the highest exposure at 100 uM, followed by half-log dilutions, all in 0.5% DMSO. Each test plate contained variouse controls, induction positive controls (1mM phenobarbital), cytotoxicity positive controls ([…] aflatoxin B1), vehicle controls (0.5% DMSO), and total lysis controls (0.5% DMSO). Cell morphology images were taken using an Essen IncuCyte FLR automated microscope, with six 96-well plates imaged in about 24 minutes. Images were captured and exported and JPEG files. Spent culture media was transfered to black-well plates for the LDH assay, and remaining media was sorted at -80 C for later use. Cells were treated with RLT buffer and frozen until shipped for gene expression analysis. Total RNA was isolated from the cell suspension in 75 uL of Buffer RLT (Qiagen, Germantown, MD 20874) by Quintiles/Expression Analysis (Durham, NC) using a custom isolation procedure. Total RNA from each plate well was transferred to a preamplification plate. Fluidigm's 96.96 Dynamic ArrayTM (Fluidigm, Amsterdam, the Netherlands) technology was used for gene expression analyses by quantitative reverse transcription polymerase chain reaction (qRT-PCR, performed by Quintiles/Expression Analysis, Durham, NC)89. Standard TaqManTM Assays (Applied Biosystems/ThermoFisher Scientific, Foster City, CA) were used to assess the expression of 93 genes selected based on their selectivity and sensitivity to important hepatic receptors known to be modulated by environmental chemicals; importance in human hepatocyte functionality; and hepatotoxicity. […]
Take `CC1=C2C[C@H]3[C@@H](CC=C4C[C@@H](O)CC[C@@]43C)[C@@H]2CC[C@]12O[C@@H]1C[C@H](C)CN[C@H]1[C@H]2C`: the molecule was called inactive.

Consider `COS(=O)(=O)OC`, for which the result was inactive.

As for `Nc1ccc(-c2ccc(N)cc2)cc1`, the call was inactive.

As for `Nn1cnnc1`, the result was inactive.

In the case of `NS(=O)(=O)C(F)(F)C(F)(F)C(F)(F)C(F)(F)C(F)(F)C(F)(F)C(F)(F)C(F)(F)F`, the AC50 is 50 µM (active).

For the molecule `C[C@]12CCC(=O)C=C1CC[C@@H]1[C@@H]2CC[C@@]2(C)[C@H]1CC[C@]2(C)O`, the AC50 was 0.948 µM (active).

On to `c1cc2ccc3cccc4ccc(c1)c2c34`, for which the molecule was classed as inactive.

`O=S(=O)(O)C(F)(F)C(F)(F)C(F)(F)C(F)(F)F`: the call was inactive.

For `CC(C)(c1ccccc1)c1ccc(O)cc1`, the outcome was inactive.

For the molecule `c1ccc(-c2ccccc2)cc1`, the molecule was called inactive.

In the case of `CCC(C)(CC)c1cc(NC(=O)c2c(OC)cccc2OC)on1`, the outcome was inactive.

In the case of `CCCN(CCC)N=O`, the result was inactive.

For the molecule `COc1ccc(O)c(C(C)(C)C)c1`, the result was inactive.

Take `O=S(=O)(O)C(F)(F)C(F)(F)C(F)(F)C(F)(F)C(F)(F)C(F)(F)F`: the molecule was classed as inactive.

`O=C(O)C(F)(F)C(F)(F)C(F)(F)C(F)(F)C(F)(F)C(F)(F)C(F)(F)C(F)(F)F`: the result was inactive.

`CN(C)CCO`: the molecule was called inactive.

Regarding `O=C(NC(=O)c1cc(F)c(F)cc1Cl)Nc1cc(F)ccc1N1CCC(C(=O)O)CC1`, the molecule was classed as inactive.

On to `CN(C)c1nc(=O)n(C2CCCCC2)c(=O)n1C`, for which the molecule was called inactive.

Consider `CCC(C)(c1ccc(O)cc1)c1ccc(O)cc1`, for which the outcome was inactive.

Take `Oc1ccc(C(c2ccc(O)cc2)(C(F)(F)F)C(F)(F)F)cc1`: the AC50 was 76.6 µM (active).

Take `CCC(=O)O[C@H]1CC[C@H]2[C@@H]3CCC4=CC(=O)CC[C@]4(C)[C@H]3CC[C@]12C`: the AC50 was 50 µM (active).

`Cc1cc(-c2ccc(N)c(C)c2)ccc1N`: the result was inactive.

As for `O=C(O)C(F)(F)C(F)(F)C(F)(F)C(F)(F)C(F)(F)C(F)(F)C(F)(F)C(F)(F)C(F)(F)F`, the molecule was called inactive.

In the case of `C=CC(N)=O`, the result was inactive.

On to `Clc1ccc(Cl)cc1`, for which the result was inactive.

`CCNc1nc(NC(C)C)nc(SC)n1`: the result was inactive.

Consider `C[C@]12CCC(=O)C=C1CC[C@@H]1[C@@H]2CC[C@]2(C)C(=O)CC[C@@H]12`, for which the AC50 is 8.39 µM (active).

Regarding `O=C(O)C(F)(F)C(F)(F)C(F)(F)C(F)(F)C(F)(F)F`, the molecule was classed as inactive.

With `CC(C)C(=O)OCC(C)(C)C(OC(=O)C(C)C)C(C)C` (stereo not given), the outcome was inactive.

As for `Cc1ccc(O)c(C)c1`, the call was inactive.

As to `CCCCCCCCOC(=O)c1ccccc1C(=O)OCCCCCCCC`, the result was inactive.

As for `ClC(Cl)=C(c1ccc(Cl)cc1)c1ccc(Cl)cc1`, the result was inactive.

`CC(C)(O)C(=O)Nc1ccc([N+](=O)[O-])c(C(F)(F)F)c1`: the AC50 was 0.0298 µM (active).

`CCC(C)c1cc([N+](=O)[O-])cc([N+](=O)[O-])c1O` (stereo not given): the AC50 is 2.23 µM (active).

Regarding `CCCCCCOC(=O)c1ccccc1C(=O)OCCCCCC`, the result was inactive.

Turning to `Cc1cc(O)ccc1Cl`, the result was inactive.

For the molecule `Oc1ccc(Cl)cc1Cl`, the molecule was classed as inactive.

`CCCCCCCCCc1ccc(O)cc1`: the molecule was called inactive.

`Oc1c(Cl)c(Cl)c(Cl)c(Cl)c1Cl`: the AC50 is 6.02 µM (active).

In the case of `ClC1=C(Cl)[C@]2(Cl)[C@@H]3[C@@H](Cl)[C@H]4O[C@H]4[C@@H]3C1(Cl)C2(Cl)Cl`, the result was inactive.

Broadly, the AC50 is the concentration at which the activity in the assay is half-maximal.
